The full data set covers some 8,800 targets. This sample favours those with a hit. About 0.5% of all pairs of compound and target were hits. A number with no mark means an inactive call.
Tests used:
Assay in all cases: log2 fold change, soluble protein after heating vs DMSO (PISA); higher = thermal stabilisation; K562 lysate, 10 uM; active = over 0.2 and 3.5 SD of the protein, either way, in both replicates (recomputed)
lapatinib = compound: CS(=O)(=O)CCNCc1ccc(-c2ccc3ncnc(Nc4ccc(OCc5cccc(F)c5)c(Cl)c4)c3c2)o1 [lapatinib]
Summary of the method: (§1)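 Values give the log-two fold change in thermal stability against solvent controls, from duplicates. Crude K562 extract at 1 mg/mL protein, made by dounce homogenisation in PBS pH 7.4 with 1 mM MgCl2, was treated with 10 μM compound for 30 min. After 3 min heating across 48°C-58°C, aliquots were pooled, adjusted to 0.5% NP-40 at 4°C and centrifuged at 21,000xg for 90 min. The supernatant was measured by TMTpro 16plex LC-MS/MS with channel sums equalised.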

pictilisib = compound: CS(=O)(=O)N1CCN(Cc2cc3nc(-c4cccc5[nH]ncc45)nc(N4CCOCC4)c3s2)CC1 [pictilisib]
Summary of the method: as §1

crizotinib = compound: C[C@@H](Oc1cc(-c2cnn(C3CCNCC3)c2)cnc1N)c1c(Cl)ccc(F)c1Cl [crizotinib]
Summary of the method: as §1

[1] = compound: C[C@H](C1=CC=C(C=C1)C(=O)NC2=C3C=CNC3=NC=C2)N
Summary of the method: as §1

duvelisib = compound: C[C@H](Nc1ncnc2nc[nH]c12)c1cc2cccc(Cl)c2c(=O)n1-c1ccccc1 [duvelisib]
Summary of the method: as §1

gandotinib = compound: Cc1cc(Nc2cc(CN3CCOCC3)c3nc(C)c(Cc4ccc(Cl)cc4F)n3n2)n[nH]1 [gandotinib]
Summary of the method: as §1

tozasertib = compound: Cc1cc(Nc2cc(N3CCN(C)CC3)nc(Sc3ccc(NC(=O)C4CC4)cc3)n2)n[nH]1 [tozasertib]
Summary of the method: as §1

doramapimod = compound: Cc1ccc(-n2nc(C(C)(C)C)cc2NC(=O)Nc2ccc(OCCN3CCOCC3)c3ccccc23)cc1 [doramapimod]
Summary of the method: as §1

bafetinib = compound: Cc1ccc(NC(=O)c2ccc(CN3CC[C@H](N(C)C)C3)c(C(F)(F)F)c2)cc1Nc1nccc(-c2cncnc2)n1 [bafetinib]
Summary of the method: as §1

[2] = compound: Cc1cccc(CC(=O)N2CCc3c2ccc(-c2cn(C)c4ncnc(N)c24)c3F)n1
Summary of the method: as §1

Chain of UniProt A6NFQ2 (A6NFQ2 whole entry, looked up): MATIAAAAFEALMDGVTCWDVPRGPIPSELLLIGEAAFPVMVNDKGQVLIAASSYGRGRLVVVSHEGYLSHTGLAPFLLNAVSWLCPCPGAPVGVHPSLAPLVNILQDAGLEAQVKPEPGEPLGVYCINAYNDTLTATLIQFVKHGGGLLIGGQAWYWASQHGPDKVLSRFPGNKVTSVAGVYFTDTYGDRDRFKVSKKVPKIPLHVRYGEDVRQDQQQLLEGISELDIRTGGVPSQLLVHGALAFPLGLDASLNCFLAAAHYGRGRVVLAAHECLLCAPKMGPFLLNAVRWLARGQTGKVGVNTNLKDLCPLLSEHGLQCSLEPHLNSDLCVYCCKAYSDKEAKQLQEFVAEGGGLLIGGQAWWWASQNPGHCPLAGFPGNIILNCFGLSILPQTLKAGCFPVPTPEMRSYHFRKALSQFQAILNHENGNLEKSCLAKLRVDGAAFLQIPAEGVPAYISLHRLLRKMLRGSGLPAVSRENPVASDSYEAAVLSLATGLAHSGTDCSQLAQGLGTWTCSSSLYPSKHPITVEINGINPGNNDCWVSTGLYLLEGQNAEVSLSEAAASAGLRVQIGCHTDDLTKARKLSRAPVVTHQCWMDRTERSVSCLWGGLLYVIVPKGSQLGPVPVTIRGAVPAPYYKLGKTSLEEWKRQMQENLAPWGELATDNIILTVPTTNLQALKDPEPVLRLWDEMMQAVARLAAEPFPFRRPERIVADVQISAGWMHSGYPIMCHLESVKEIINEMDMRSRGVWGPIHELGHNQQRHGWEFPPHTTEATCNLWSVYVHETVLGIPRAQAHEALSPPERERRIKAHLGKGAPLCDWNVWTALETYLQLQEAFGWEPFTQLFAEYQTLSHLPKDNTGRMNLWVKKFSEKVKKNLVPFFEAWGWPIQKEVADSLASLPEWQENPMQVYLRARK
Chain of UniProt Q5T6F2 (Q5T6F2 whole entry, looked up): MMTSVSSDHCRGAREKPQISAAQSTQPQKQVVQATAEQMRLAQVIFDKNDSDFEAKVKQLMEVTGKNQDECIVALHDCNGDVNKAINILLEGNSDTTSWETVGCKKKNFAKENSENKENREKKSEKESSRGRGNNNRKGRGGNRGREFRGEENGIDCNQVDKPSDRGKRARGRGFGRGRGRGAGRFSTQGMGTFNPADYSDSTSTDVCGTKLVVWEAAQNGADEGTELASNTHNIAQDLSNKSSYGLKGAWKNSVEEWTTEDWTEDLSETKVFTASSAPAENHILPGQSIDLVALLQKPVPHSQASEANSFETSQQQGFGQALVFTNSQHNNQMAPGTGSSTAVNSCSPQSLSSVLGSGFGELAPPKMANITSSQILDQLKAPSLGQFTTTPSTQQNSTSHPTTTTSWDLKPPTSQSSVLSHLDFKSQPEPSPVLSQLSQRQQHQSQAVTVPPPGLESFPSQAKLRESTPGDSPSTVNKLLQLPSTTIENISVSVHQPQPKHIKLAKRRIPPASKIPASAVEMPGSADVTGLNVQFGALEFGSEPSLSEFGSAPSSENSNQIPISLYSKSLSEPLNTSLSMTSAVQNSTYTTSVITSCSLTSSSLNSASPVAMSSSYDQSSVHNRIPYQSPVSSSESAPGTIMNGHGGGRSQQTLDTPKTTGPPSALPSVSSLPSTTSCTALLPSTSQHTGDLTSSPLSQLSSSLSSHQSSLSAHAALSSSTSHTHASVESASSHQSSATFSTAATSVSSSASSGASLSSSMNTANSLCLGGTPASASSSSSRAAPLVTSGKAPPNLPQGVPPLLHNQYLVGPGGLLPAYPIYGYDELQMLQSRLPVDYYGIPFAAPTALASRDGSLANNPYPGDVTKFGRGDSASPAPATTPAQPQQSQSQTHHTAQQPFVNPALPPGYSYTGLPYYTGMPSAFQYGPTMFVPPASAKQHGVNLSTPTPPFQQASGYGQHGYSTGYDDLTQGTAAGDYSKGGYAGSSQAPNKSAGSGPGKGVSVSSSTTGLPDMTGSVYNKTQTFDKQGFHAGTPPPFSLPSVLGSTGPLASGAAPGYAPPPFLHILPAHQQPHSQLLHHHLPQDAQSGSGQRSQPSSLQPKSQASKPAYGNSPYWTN
Chain of UniProt Q9BSJ2 (Q9BSJ2 whole entry, looked up): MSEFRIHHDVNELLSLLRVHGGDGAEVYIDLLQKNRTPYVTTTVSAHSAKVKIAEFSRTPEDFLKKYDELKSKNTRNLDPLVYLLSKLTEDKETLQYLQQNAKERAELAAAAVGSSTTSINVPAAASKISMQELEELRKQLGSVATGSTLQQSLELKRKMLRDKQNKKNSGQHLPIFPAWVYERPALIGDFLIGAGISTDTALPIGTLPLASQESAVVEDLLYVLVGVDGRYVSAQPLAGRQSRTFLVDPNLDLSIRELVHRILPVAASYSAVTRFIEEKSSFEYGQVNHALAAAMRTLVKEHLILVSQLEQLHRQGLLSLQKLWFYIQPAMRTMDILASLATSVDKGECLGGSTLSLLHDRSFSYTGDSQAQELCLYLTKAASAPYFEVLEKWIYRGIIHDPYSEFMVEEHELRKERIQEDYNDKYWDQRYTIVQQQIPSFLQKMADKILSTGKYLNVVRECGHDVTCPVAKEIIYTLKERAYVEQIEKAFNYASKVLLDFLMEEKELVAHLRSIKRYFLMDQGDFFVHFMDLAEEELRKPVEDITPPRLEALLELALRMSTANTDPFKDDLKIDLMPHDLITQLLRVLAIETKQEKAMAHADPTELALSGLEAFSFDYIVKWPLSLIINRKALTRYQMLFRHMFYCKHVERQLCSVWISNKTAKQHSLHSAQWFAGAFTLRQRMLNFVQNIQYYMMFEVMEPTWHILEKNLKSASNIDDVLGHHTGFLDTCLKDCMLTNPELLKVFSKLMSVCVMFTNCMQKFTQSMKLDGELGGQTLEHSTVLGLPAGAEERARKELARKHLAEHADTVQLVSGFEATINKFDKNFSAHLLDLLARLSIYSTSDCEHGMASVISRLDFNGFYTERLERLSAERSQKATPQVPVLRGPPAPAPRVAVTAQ
Chain of UniProt Q96BZ9 (Q96BZ9 whole entry, looked up): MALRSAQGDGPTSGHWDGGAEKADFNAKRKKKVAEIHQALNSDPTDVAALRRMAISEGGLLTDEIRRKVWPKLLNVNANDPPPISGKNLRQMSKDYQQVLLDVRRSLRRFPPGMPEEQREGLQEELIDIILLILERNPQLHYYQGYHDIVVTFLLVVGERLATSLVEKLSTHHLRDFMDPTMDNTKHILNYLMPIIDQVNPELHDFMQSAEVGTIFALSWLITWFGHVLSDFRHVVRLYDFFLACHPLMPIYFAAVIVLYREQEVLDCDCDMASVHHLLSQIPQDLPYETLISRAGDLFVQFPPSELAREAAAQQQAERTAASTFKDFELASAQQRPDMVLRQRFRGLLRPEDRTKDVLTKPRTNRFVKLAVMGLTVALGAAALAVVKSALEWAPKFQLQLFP
Chain of UniProt Q14166 (Q14166 whole entry, looked up): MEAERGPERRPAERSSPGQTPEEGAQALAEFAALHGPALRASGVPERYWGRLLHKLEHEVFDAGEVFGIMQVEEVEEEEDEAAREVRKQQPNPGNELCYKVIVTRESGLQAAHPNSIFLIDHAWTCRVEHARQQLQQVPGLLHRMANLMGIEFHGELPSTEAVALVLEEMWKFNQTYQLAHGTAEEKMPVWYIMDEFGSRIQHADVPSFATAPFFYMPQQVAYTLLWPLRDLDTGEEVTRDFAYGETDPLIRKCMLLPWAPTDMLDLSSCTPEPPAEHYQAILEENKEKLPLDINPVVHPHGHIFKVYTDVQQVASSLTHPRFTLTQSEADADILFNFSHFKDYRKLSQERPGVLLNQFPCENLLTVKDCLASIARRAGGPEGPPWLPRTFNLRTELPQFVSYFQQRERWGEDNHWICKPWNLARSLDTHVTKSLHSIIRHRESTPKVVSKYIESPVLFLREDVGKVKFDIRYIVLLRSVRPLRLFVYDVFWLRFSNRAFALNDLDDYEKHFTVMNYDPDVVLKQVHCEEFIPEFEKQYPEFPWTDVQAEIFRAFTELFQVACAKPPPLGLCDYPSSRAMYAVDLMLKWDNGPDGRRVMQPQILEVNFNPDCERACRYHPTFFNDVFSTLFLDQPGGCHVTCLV
Chain of UniProt O14933 (O14933 whole entry, looked up): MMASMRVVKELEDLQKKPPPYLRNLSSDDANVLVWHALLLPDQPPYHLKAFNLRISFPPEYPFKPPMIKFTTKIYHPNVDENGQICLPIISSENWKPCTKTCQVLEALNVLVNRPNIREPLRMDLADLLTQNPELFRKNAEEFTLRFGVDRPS
Chain of UniProt Q9NZ01 (Q9NZ01 whole entry, looked up): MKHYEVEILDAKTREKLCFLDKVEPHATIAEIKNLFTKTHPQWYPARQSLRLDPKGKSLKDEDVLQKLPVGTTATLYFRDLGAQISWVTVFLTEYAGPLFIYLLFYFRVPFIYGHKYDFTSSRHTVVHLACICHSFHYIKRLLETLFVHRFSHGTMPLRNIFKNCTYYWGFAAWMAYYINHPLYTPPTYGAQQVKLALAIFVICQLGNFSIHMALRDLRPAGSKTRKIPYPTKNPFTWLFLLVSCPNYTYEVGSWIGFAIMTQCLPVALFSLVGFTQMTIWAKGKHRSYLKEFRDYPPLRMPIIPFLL
Chain of UniProt Q9BUB7 (Q9BUB7 whole entry, looked up): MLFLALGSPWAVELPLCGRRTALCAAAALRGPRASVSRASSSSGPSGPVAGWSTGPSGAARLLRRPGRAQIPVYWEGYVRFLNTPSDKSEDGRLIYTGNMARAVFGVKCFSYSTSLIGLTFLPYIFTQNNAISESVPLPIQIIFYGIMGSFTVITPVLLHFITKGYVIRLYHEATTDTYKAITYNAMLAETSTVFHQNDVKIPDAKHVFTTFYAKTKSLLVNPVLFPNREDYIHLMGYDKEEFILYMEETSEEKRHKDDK
Chain of UniProt P62256 (P62256 whole entry, looked up): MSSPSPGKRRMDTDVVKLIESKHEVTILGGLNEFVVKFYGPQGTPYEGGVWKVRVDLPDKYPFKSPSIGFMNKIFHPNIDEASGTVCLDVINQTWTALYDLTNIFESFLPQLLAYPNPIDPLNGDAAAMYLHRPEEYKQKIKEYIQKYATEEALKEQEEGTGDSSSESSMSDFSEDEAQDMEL

Target | log2 fold change (lapatinib) | log2 fold change (pictilisib) | log2 fold change (crizotinib) | log2 fold change [1] | log2 fold change (duvelisib) | log2 fold change (gandotinib) | log2 fold change (tozasertib) | log2 fold change (doramapimod) | log2 fold change (bafetinib) | log2 fold change [2]
UBR4 (UniProt Q5T4S7) | -0.023 | -0.015 | -0.038 | -0.017 | -0.001 | -0.08 | 0 | 0.01 | -0.038 | 0.037
TTC4 (UniProt O95801) | 0.006 | 0.025 | -0.073 | -0.059 | -0.001 | 0.035 | 0.009 | 0.014 | -0.001 | 0.026
TMEM199 (UniProt Q8N511) | -0.034 | -0.035 | 0.062 | -0.053 | 0.051 | 0.016 | 0.074 | -0.068 | -0.016 | 0.099
TPST2 (UniProt O60704) | 0.028 | 0.621 | -0.046 | -0.671 (active) | -0.029 | 0.109 | -0.043 | 0.057 | 0.022 | 0.126
TECR (UniProt Q9NZ01) | -0.082 | -0.032 | -0.138 | 0.011 | -0.056 | -0.448 (active) | 0.056 | -0.045 | -0.049 | 0.015
TNPO3 (UniProt Q9Y5L0) | -0.024 | -0.001 | 0.01 | -0.015 | 0.025 | -0.006 | -0.036 | -0.024 | -0.028 | 0.026
TPD52L2 isoform 7 (UniProt O43399) | 0.039 | 0.003 | 0.095 | -0.124 | -0.022 | 0.222 (active) | 0.043 | 0.03 | 0.139 | 0.057
UBTF (UniProt P17480) | -0.013 | -0.024 | -0.037 | 0.071 | -0.015 | -0.103 | 0.004 | -0.008 | -0.039 | -0.011
TUBGCP2 isoform 4 (UniProt Q9BSJ2) | -0.008 | -0.029 | -0.119 | 0.08 | -0.001 | -0.087 | 0.002 | 0.033 | 0.002 | 0.009
TBC1D23 (UniProt Q9NUY8) | -0.007 | -0.016 | -0.031 | -0.033 | -0.012 | 0.03 | 0.034 | 0.017 | -0.027 | 0.048
TYW3 (UniProt Q6IPR3) | -0.014 | 0.008 | -0.022 | -0.144 | 0.018 | 0.1 | 0 | 0.054 | 0.051 | 0.176
TMEM70 (UniProt Q9BUB7) | -0.002 | -0.012 | -0.082 | -0.304 (active) | 0.011 | 0.057 | -0.014 | 0.092 | -0.038 | 0.138
UFSP2 (UniProt Q9NUQ7) | -0.02 | -0.008 | -0.022 | -0.012 | 0.009 | -0.004 | 0.017 | 0.002 | -0.028 | 0.017
UBAP2 (UniProt Q5T6F2) | -0.04 | -0.079 | 0.091 | -0.173 | -0.003 | 0.095 | -0.02 | -0.097 | -0.066 | 0.061
TPM3 (UniProt P06753) | 0.014 | 0.005 | 0.022 | 0.123 | 0.009 | -0.039 | -0.003 | -0.022 | 0.052 | -0.088
TTL (UniProt Q8NG68) | -0.015 | -0.057 | -0.067 | 0.096 | 0.356 (active) | -0.033 | -0.112 | -0.011 | -0.091 | -0.048
TDRKH (UniProt Q9Y2W6) | -0.069 | -0.036 | -0.083 | -0.061 | -0.028 | 0.062 | 0.081 | -0.043 | 0.02 | 0.074
UBE2L6 (UniProt O14933) | 0.059 | 0.062 | -0.014 | 0.088 | 0.033 | -0.105 | 0.109 | -0.013 | -0.267 | -0.024
UBE2H (UniProt P62256) | 0.002 | -0.022 | 0.011 | 0.174 | 0.016 | -0.172 | 0.024 | 0.003 | 0.009 | -0.188
TCP11L1 (UniProt Q9NUJ3) | -0.008 | -0.028 | -0.022 | -0.204 | -0.024 | 0.066 | -0.069 | -0.017 | -0.007 | 0.146
TNIK (UniProt C9J338) | -0.042 | -0.023 | -0.075 | -0.443 (active) | 0.115 | 0.344 | 0.012 | 0.005 | -0.258 | 0.344
TTLL12 (UniProt Q14166) | -0.002 | -0.02 | -0.039 | 0.014 | 0.015 | -0.091 | 0.023 | 0.016 | -0.004 | 0.014
UCHL5 isoform 3 (UniProt Q9Y5K5) | 0.042 | -0.029 | 0.022 | 0.121 | -0.01 | -0.044 | -0.007 | -0.015 | -0.019 | -0.02
TBC1D20 isoform 3 (UniProt Q96BZ9) | -0.019 | -0.12 | -0.066 | -0.087 | 0.021 | -0.105 | -0.017 | -0.095 | -0.303 | 0.025
TRAPPC12 (UniProt Q8WVT3) | 0.02 | -0.017 | -0.033 | -0.017 | 0.012 | -0.042 | -0.029 | -0.036 | -0.039 | 0.048
UBAP2L isoform 5 (UniProt Q14157) | -0.022 | -0.116 | 0.099 | -0.002 | -0.047 | 0.034 | -0.049 | -0.121 | -0.015 | -0.026
THEMIS2 (UniProt Q5TEJ8) | -0.052 | 0.029 | -0.025 | 0.004 | -0.026 | -0.001 | 0.006 | -0.042 | -0.059 | 0.065
TCAF2 (UniProt A6NFQ2) | 0.024 | -0.017 | -0.108 | -0.02 | 0.004 | -0.098 | 0.008 | -0.03 | -0.048 | 0.041
TRAPPC9 isoform 2 (UniProt Q96Q05) | -0.02 | 0.012 | -0.084 | -0.053 | -0.038 | -0.037 | 0.037 | 0.029 | -0.026 | 0.021
TRAF2 isoform 2 (UniProt Q12933) | -0.032 | 0.004 | -0.032 | -0.047 | 0.006 | -0.045 | 0.007 | 0.005 | -0.011 | 0.053
